According to PubChem BioAssay:
Activity calls are given as the source filed them. Unless noted, how the calls were made is not given here.

Assays:
[1] = compound effects on lung adenocarcinoma cell viability – A549, calcein-AM fluorescence, 48 h, basal, profiling panel (AID 1162); conditions: higher = more signal; further: test concentration not given here
[2] = compound effects on differentiated 3T3-L1 adipocyte viability – cell-based, 3T3-L1 adipocytes, calcein-AM fluorescence, 48 h, basal, profiling panel (AID 1163); conditions: 3T3-L1 adipocytes viability, higher = more signal; further: test concentration not given here
[3] = compound effects on hepatocellular carcinoma cell viability – HepG2, calcein-AM fluorescence, 48 h, basal, profiling panel (AID 1164); conditions: higher = more signal; further: test concentration not given here
[4] = compound effects on multiple myeloma cell viability – MM1S, calcein-AM fluorescence, 48 h, basal, profiling panel (AID 1165); conditions: higher = more signal; further: test concentration not given here
[5] = calcein-AM signal in unstimulated myeloma cells – cell-based, calcein-AM fluorescence, 48 h, PK04 Diversity Set, profiling panel (AID 1166); conditions: RPMI8226 myeloma viability, higher = more signal;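 further: cells grown under basal conditions without added stimulus; test concentration not given here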
[6] = JC-1 mitochondrial signal, unstimulated HepG2 cells – cell-based, JC-1 fluorescence, 24 h, 100 nL compound, profiling panel (AID 1167); conditions: HepG2 mitochondrial potential, higher = more signal; further: test concentration not given here
[7] = JC-1 mitochondrial signal, unstimulated adipocytes – cell-based, JC-1 fluorescence, 3T3-L1 adipocytes, 24 h, 100 nL compound, profiling panel (AID 1168); conditions: JC-1 mitochondrial fluorescence, higher = more signal, called active from +8 up or from −8 down; further: test concentration not given here
[8] = JC-1 mitochondrial signal, unstimulated myeloma cells – cell-based, JC-1 fluorescence, RPMI8226, 24 h, 100 nL compound, profiling panel (AID 1169); conditions: JC-1 mitochondrial potential fluorescence, higher = more signal; further: test concentration not given here
[9] = JC-1 mitochondrial signal, unstimulated MM1S myeloma – cell-based, JC-1 fluorescence, 24 h, 100 nL compound, profiling panel (AID 1170); conditions: MM1S mitochondrial potential, higher = more signal; further: test concentration not given here
[10] = resazurin metabolic signal in A549 cells – cell-based, resazurin fluorescence, 24 h, PK04 Diversity Set, profiling panel (AID 1171); conditions: A549 viability, higher = more signal, called active from +8 up or from −8 down; further: test concentration not given here
[11] = resazurin metabolic signal in HepG2 cells – cell-based, resazurin fluorescence, 24 h, PK04 Diversity Set, profiling panel (AID 1172); conditions: HepG2 viability, higher = more signal; further: test concentration not given here
[12] = budding yeast growth changes without added modifier – OD600, strain BY4716, 24 h, basal condition, primary screen (AID 1173); conditions: S. cerevisiae BY4716 growth, OD600, 24 h; higher = more signal, called active from +8 up or from −8 down
[13] = viability profiling in MM1S myeloma cells – cell-based, resazurin fluorescence, basal, 24 h, PK04 Diversity Set, profiling panel (AID 1174); conditions: higher = more signal, called active from +8 up or from −8 down; further: test concentration not given here
[14] = molecular target: Dihydroorotate dehydrogenase (quinone), mitochondrial (Plasmodium falciparum (isolate 3D7)) (UniProt Q08210); assay: inhibition of P. falciparum DHODH – biochemical, C-terminal His tag, absorbance 600 nm, primary screen (AID 1175); conditions: PfDHODH enzyme, DCIP absorbance 600 nm; higher = more signal, called active from +8 up or from −8 down;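 further: recombinant parasite enzyme with a five histidine tag at its C terminus; test concentration not given here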
Sequence of Dihydroorotate dehydrogenase (quinone), mitochondrial (Plasmodium falciparum (isolate 3D7)) (Q08210 whole entry, looked up): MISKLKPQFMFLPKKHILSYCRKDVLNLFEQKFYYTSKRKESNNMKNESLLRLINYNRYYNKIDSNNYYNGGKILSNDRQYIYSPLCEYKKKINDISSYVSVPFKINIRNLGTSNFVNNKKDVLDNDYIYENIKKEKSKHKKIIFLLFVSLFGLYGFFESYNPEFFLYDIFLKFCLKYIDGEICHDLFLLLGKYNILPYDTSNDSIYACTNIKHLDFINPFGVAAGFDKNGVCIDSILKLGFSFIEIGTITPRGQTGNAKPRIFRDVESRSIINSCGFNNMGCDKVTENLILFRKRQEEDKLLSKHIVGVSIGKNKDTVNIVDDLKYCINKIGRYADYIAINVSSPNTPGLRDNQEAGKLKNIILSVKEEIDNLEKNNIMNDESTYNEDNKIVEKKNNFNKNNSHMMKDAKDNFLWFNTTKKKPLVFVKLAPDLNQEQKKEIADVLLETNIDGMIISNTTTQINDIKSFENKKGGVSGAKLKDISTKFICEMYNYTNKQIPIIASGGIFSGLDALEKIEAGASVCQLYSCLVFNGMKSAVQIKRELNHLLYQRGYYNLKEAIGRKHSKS

[15] = inhibition of PAO1 biofilm formation – strain PAO1, LB-PBS medium, absorbance 600 nm, primary screen (AID 1176); further: test concentration not given here; conditions: P. aeruginosa PAO1 growth/biofilm, A600, 12 h; higher = more signal
[16] = growth modulation of vineyard yeast isolate – strain RM11-1a, OD600, basal, 24 h, primary screen (AID 1177);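 further: cultures grown under basal conditions with no added stressor; test concentration not given here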; conditions: S. cerevisiae RM11-1a growth, OD600, 24 h; higher = more signal, called active from +8 up or from −8 down
[17] = growth of efflux-deficient E. coli DRC39 – strain DRC39, OD650, 24 h, E. coli filamentation inducers, primary screen (AID 1178);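 further: growth measured as culture turbidity by optical density at 650 nm; test concentration not given here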; conditions: E. coli DRC39 acrAB, higher = more signal, called active from +8 up or from −8 down
[18] = growth of efflux-deficient E. coli DRC39 – strain DRC39, OD650, 48 h, E. coli filamentation inducers, primary screen (AID 1179);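 further: screen aims at cell division blockers that make cells filament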; conditions: E. coli DRC39 delta-acrAB growth, higher = more signal, called active from +8 up or from −8 down
[19] = viability profiling in RPMI8226 myeloma cells – cell-based, resazurin fluorescence, basal, 24 h, PK04 Diversity Set, profiling panel (AID 1180); conditions: higher = more signal;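 further: RPMI8826 multiple myeloma cell line at 5000 cells per well; test concentration not given here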
[20] = molecular target: E3 ubiquitin-protein ligase XIAP (Homo sapiens) (UniProt P98170); assay: small molecules binding XIAP protein – biophysical, small-molecule microarray, fluorescence 635 nm, primary screen (AID 1181); conditions: higher = more signal;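 further: score merges 667 nm emission and signal to noise over triplicate slides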
Sequence of E3 ubiquitin-protein ligase XIAP (Homo sapiens) (P98170 whole entry, looked up): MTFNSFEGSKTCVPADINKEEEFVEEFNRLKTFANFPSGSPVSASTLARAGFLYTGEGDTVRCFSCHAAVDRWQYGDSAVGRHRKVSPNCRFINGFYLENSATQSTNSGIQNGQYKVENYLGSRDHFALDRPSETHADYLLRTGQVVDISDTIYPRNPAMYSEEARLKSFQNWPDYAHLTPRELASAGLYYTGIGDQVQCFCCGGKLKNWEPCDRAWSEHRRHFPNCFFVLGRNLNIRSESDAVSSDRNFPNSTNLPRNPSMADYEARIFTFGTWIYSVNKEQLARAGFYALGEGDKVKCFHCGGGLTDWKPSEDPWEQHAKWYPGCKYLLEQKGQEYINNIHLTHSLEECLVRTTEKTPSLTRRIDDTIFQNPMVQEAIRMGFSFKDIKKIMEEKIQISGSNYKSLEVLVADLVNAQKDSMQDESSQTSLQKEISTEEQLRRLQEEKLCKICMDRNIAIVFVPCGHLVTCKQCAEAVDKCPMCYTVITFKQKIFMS

| SMILES | z-score [1] | z-score [2] | z-score [3] | z-score [4] | z-score [5] | z-score [6] | z-score [7] | z-score [8] | z-score [9] | z-score [10] | z-score [11] | z-score [12] | z-score [13] | composite z-score [14] | z-score [15] | z-score [16] | z-score [17] | z-score [18] | z-score [19] | composite z-score [20] |
| --- | --- | --- | --- | --- | --- | --- | --- | --- | --- | --- | --- | --- | --- | --- | --- | --- | --- | --- | --- | --- |
| O=c1cccc(-c2ccc(C(F)(F)F)cc2)o1 | -1.24 | -0.843 | -0.701 | 0.506 | -1.02 | -0.487 | 1.75 (inactive) | 0.942 | -0.507 | 0.374 (inactive) | -0.0559 | -9.38 (active) | 0.0889 (inactive) | -0.723 (inactive) | 0.0767 (inactive) | -0.962 (inactive) | -0.865 (inactive) | -0.325 (inactive) | 0.263 | 0.0535 |
| COC(=O)C1(Cc2ccccc2)C=C2C(=C(C(C)C)C(=O)C2C)CN1 (stereo not given) | -0.859 | 0.575 | -1.75 | -1.89 | -1.53 | -1 | -1.76 (inactive) | 0.838 | 0.0816 | -1.33 (inactive) | -0.88 | 0.736 (inactive) | -2.2 (inactive) | -1.72 (inactive) | 1.35 (inactive) | 0.905 (inactive) | -0.999 (inactive) | -0.927 (inactive) | -1.59 | 0.0493 |
| C=CCOC(=O)[C@H]1[C@@H]2C(=O)O[C@@H](c3ccccc3)[C@@H](c3ccccc3)N2[C@@H](c2ccc(OCCOC(=O)[C@H]3C[C@H]4C(=O)N[C@@H](Cc5ccccc5)C(=O)N4[C@H]3c3ccc(O)cc3)cc2)[C@]12C(=O)Nc1ccc(I)cc12 | -0.7 | 0.664 | 1.16 | 0.0161 | -0.321 | 0.408 | -0.118 (inactive) | -0.59 | -1.04 | -0.0968 (inactive) | -0.16 | 1.82 (inactive) | -0.417 (inactive) | -1.16 (inactive) | 4.1 (inactive) | 1.66 (inactive) | -0.359 (inactive) | -0.293 (inactive) | 0.194 | 0.0981 |
| O=C(N1CCCCC1)[C@@]1(Cc2ccccc2)COC(c2ccc(OCCCO)cc2)=N1 | -1.14 | 0.675 | -0.159 | -3.14 | -1.77 | -2.33 | 0.987 (inactive) | -1.08 | -0.923 | 1.68 (inactive) | 0.271 | -5.06 (inactive) | -0.949 (inactive) | -0.447 (inactive) | 0.258 (inactive) | 2.13 (inactive) | 0.401 (inactive) | 0.0519 (inactive) | 0.482 | 0.284 |
